CHO-K1 Ca antag: nonselective inhibitor or artifact in parental CHO-K1 cells; ATP-induced calcium, Fluo-8 fluorescence; inhibition, % at 3 µM; 360,000 compounds, 0.6% hits; AID 602250;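 active means inhibition above a per-plate cutoff, the plate's mean sample inhibition plus 3 SD, cut at about 24% in these data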;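 further: 0% = DMSO plus EC80 ATP and 100% = DMSO alone without ATP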
CHO-K1 Ca PAM: counter-screen for M1 PAMs: effect in parental CHO-K1 cells | ATP EC20, Fluo-8 calcium fluorescence; 0% at ATP EC20, 100% at ATP max | activation, % at 3 µM | 360,000 compounds, 0.02% hits | AID 602247;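 active means activation above the run cutoff, the mean activation of all test compounds plus 3 SD, cut at about 40% in these data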;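 further: peak over basal fluorescence ratio in a 140 s read after ATP addition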
CHRM1 agonist: agonists of human M1 muscarinic receptor. P11229. activation, % at 3 µM. CHO-K1 hM1, Fluo-8 calcium fluorescence, agonist mode; 0% DMSO, 100% acetylcholine EC100. AID 588814. 360,000 compounds, 0.33% hits;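 active means activation above the run's mean compound activation plus 3 SD, cut at about 16% in these data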;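 further: peak over basal fluorescence ratio within a 140 s kinetic read after compound addition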
Target sequence (P11229 whole entry, looked up): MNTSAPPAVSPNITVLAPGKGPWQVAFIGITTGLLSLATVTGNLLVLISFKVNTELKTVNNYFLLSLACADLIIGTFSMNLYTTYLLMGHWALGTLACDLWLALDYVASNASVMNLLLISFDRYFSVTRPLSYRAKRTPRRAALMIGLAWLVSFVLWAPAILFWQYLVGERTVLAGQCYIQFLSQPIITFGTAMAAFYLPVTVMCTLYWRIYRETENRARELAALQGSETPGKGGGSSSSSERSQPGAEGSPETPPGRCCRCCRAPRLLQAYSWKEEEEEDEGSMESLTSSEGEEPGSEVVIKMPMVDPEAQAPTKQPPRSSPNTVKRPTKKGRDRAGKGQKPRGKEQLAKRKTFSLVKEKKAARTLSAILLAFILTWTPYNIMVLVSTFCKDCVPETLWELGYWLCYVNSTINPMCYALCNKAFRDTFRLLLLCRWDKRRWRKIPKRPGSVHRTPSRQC
M1 ag parental: nonselective activator or artifact in parental CHO-K1 cells; Fluo-8 calcium fluorescence; scaled to maximal ATP response, vehicle zero; activation, % at 3 µM; 360,000 compounds, 0.48% hits; AID 602248; in the data active means activation above about 15%;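 further: untransfected CHO-K1 host cells lacking M1 receptor as counterscreen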
CHRM1 antagonist: human CHRM1 antagonism; CHO-K1 hM1, Fluo-8 calcium fluorescence, ACh EC80 antagonist; P11229; AID 588852; inhibition, % at 3 µM; 360,000 compounds, 1.3% hits;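 active means percent inhibition above its own plate's cutoff, namely the mean of that plate's compound wells plus 3 SD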;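 further: peak over basal fluorescence ratio during 140 s after agonist addition; 0% = ACh EC80 plus DMSO and 100% = DMSO alone without agonist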
M1 PAM: potentiates human M1 receptor response to acetylcholine; P11229; CHO-K1 hM1, Fluo-8 calcium fluorescence, ACh EC20; 0% = ACh EC20, 100% = maximal ACh; activation, % at 3 µM; 360,000 compounds, 0.088% hits; in the data active means activation above about 19%, passing the limit was not always enough
An asterisk follows results filed as active; . = no result shown. A selection: hits, their analogues and other compounds. The true share with any hit is near 2.4%.

SMILES	CHO-K1 Ca antag	CHO-K1 Ca PAM	CHRM1 agonist	M1 ag parental	CHRM1 antagonist	M1 PAM
CC(=O)c1cccc(CN2CCN(Cc3ccc(C)cc3)C(CCO)C2)c1 (stereo not given)	-11	10	-9	1	40*	-20
Cc1ccc(NC(=O)CN(C)C(=O)C(C)OC(=O)c2ccccc2NCCO)cc1 (stereo not given)	-2	8	2	0	-27	28*
O=C(Nc1ccccc1)c1cc(C2COCCN2C(=O)C2CC2)on1 (stereo not given)	-13	19	-5	1	-9	2
COc1ccc(C(CNc2ncnc3sc(C)c(C)c23)N(C)C)cc1 (stereo not given)	-14	26	-12	1	23*	-28
CN(C)c1ccc(-c2cc(NC=O)c3ncc(-c4ccc(F)c(Cl)c4)n3c2)cc1	5	11	11	20*	17	-14
CCOc1ccc(N(CCCCO)C(=S)NC(=O)c2ccc(C)c(Br)c2)cc1	-10	7	-6	0	-15	13
Cc1nc(NC(=O)C(C)(C)C)sc1C(=O)Cn1cc(-c2ccc(C(C)(C)C)cc2)nn1	-11	11	.	0	.	.
CC(C)CNC(=O)CC(=O)N/N=C/c1ccc(F)cc1	-3	12	-6	1	-3	0
Brc1ccccc1OCCCCCN1CCOCC1	-13	19	-3	1	24	-12
COC(=O)CCC(=O)N(C)CC1CCCN(CCc2cccc(C(F)(F)F)c2)C1 (stereo not given)	-2	5	-11	0	44*	-25
Cc1ccc(C2=NS(=O)(=O)N(C)C(C(=O)NC3CCCCC3)=C2)cc1	-2	10	0	4	2	-1
COc1cccc(N2CCN(c3ccc4nnc(CCC(=O)Nc5ccc(C)cn5)n4n3)CC2)c1	2	-22	-4	2	8	-4
COc1cccc(/C(C#N)=C/c2c(-c3ccc(Cl)cc3)nc3c(C)cccn23)c1	-13	10	-5	0	48*	-22
CCN(CC(=O)Nc1c(F)cccc1F)C(=O)CCc1nc2sc3c(c2c(=O)[nH]1)CCCC3	-7	-7	-3	1	-10	11
COc1ccc(C(CNC(=O)Cc2ccccc2Cl)N2CCCCC2)cc1 (stereo not given)	-10	-3	-10	1	38*	-28
Cc1ccc2c(c1)nnn2C1CCN(CC(=O)N(c2ccccc2)c2ccccc2)CC1	-6	-12	-8	4	34*	-22
CCOC(=O)C1=C(C)NC(C)=C(C(=O)OCC)C1c1ccncc1	-10	3	-3	0	-20	7
COc1cc(/C=C2\SC(=O)N(CCNC(=O)c3c(C)noc3C)C2=O)cc(OC)c1OC	-2	-8	1	-1	-8	9
COc1cccc(CCN2CCC(CNS(=O)(=O)c3cc(-c4cc(C)no4)ccc3C)CC2)c1	-1	-13	0	6	26	-20
COc1ccc(C(=O)C2CCN(C(=S)NCCc3ccc(OC)c(OC)c3)CC2)cc1	-6	1	-3	18*	3	-18
Cc1ccccc1N1CCN(CCCN2C(=O)CC(=C(c3ccccc3)c3ccccc3)C2=O)CC1	-14	18	-5	0	95*	-20
c1ccc(Oc2cc(-c3ccccc3)nc(-c3ccccc3)n2)cc1	3	-7	-2	0	9	26*
O=C(CN1CCN(S(=O)(=O)c2cccc(Br)c2)CC1)N1CCCCC1	-10	-2	-6	0	-14	11
COCc1c(C(=O)OCC(=O)NCc2ccco2)oc2ccccc12	24*	-14	-7	0	-6	3
CCCCn1c(N)c(N(CCOC)C(=O)c2cc(C)oc2C)c(=O)[nH]c1=O	24*	-20	-3	4	-5	5
SMILES	CHO-K1 Ca antag	CHO-K1 Ca PAM	CHRM1 agonist	M1 ag parental	CHRM1 antagonist	M1 PAM
COc1ccc(C(=O)NC2CC3CCCC(C2)N3Cc2ccccc2)cc1 (stereo not given)	3	-21	-9	0	10	-12
CN(C)CCCN1c2ccc3ccccc3c2Sc2cccc(Cl)c21	7	-5	0	0	0	5
CC(=O)c1ccc(OCc2cc(C(=O)N3CCCCC3c3cccnc3)no2)cc1 (stereo not given)	-1	-5	5	16*	4	-5
O=C(c1c(F)cccc1F)N(C1CCCCC1)C1CCCCC1	-9	14	-4	0	-10	6
Cc1cc(-n2cccn2)ccc1CN1CCN(CC(C)C)C(CCO)C1 (stereo not given)	-17	16	-7	1	48*	-24
Cc1ccc(NC(=O)Nc2cccc([N+](=O)[O-])c2)cc1F	17	13	1	15*	26	-16
CC(Sc1nnc(C2CC2)n1C1CC1)C(=O)N(C)Cc1cccc(F)c1 (stereo not given)	-12	17	-8	0	-6	9
CC1OC2CC(=O)OC2C2=C1C(=O)c1c(O)cccc1C2=O (stereo not given)	12	24	16*	5	50*	-1
CN(C)/C=C/C1=CC(=O)CC(C)(C)C1	24*	-18	-3	-1	6	5
O=C(CN1CCN(C(c2ccccc2)c2ccccc2)CC1)N1N=CCC1c1ccccc1 (stereo not given)	-9	18	-6	5	48*	-25
COc1cccc(N=Nc2ccc3cccnc3c2O)c1	12	-12	30*	38*	31*	-20
CCOc1cc(/C=C2\SC(=S)N(Nc3ccccc3)C2=O)ccc1O	21	-2	29*	13	2	4
Cc1cccc(CN2C(=O)N/C(=C/c3ccc(C)s3)C2=O)c1	-4	12	-1	2	-2	3
CN(C(=O)c1cccc(NC(=O)Cc2cccc([N+](=O)[O-])c2)c1)C1CC1	-7	3	-7	1	15	-7
CN(C)c1ccc(C2CC(=O)NC3=C2C(=O)CC(C)(C)C3)cc1 (stereo not given)	7	-1	-11	0	8	-7
CCCCCCCCCCCC(=O)N/N=C/c1ccco1	-11	20	-2	1	-5	1
CCN(CC)C(=O)C1CCCN(Cc2ccc3c(c2)OCO3)C1 (stereo not given)	5	-5	-5	-1	11	-4
COc1ccc(N2C(=O)[C@H]3CCC=C[C@H]3[C@@H]2c2ccccc2Br)cc1	3	-12	-8	0	47*	-27
O=C(NC(=S)Nc1ccc(S(=O)(=O)Nc2nccs2)cc1)c1cccc(F)c1	-9	26	-7	1	-12	9

Compound activity from PubChem BioAssay.
